Here are results for eight compounds from PubChem BioAssay (NCI).

Test systems include NCI-H23 lung; NCI-H226 lung; NCI-H322M lung; HOP-62 NSCLC; NCI-H460 lung; HOP-92 NSCLC; A549/ATCC NSCLC; 786-0 renal; COLO 205 colon; DU-145 prostate; K-562 leukemia; MALME-3M melanoma; MDA-MB-231 breast; RXF 393 renal; SF-268 CNS; SF-295 CNS; SF-539 CNS; UACC-257 melanoma; M14 melanoma.
Holding throughout (test): NCI-60 one-dose screen, 48 h (100 = growth as untreated, 0 = no growth, -100 = all killed)
Details in all cases: 10 µM unless noted

The structures appear in SMILES notation. This is part of a sample that, as a whole, favours compounds with a hit. Of some 83,000 tested, about 20% had one in any assay.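 A percent growth of 40 corresponds to 60% growth inhibition; 0 means no net growth; -100 means all cells died. Active threshold: below 10.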 Unmarked numbers belong to inactive results. Calls of active or inactive are those of the source.

As to `CC(=O)OCC(=O)[C@@]1(O)CC[C@H]2[C@@H]3CCC4=CC(=O)CC[C@]4(C)[C@@]3(F)[C@@H](O)C[C@@]21C`, the growth in the test on NCI-H23 lung is 108%; with NCI-H226 lung, 68.8%; in the test with NCI-H322M lung it was 129%; in the test with HOP-62 NSCLC, 109%; in the test on NCI-H460 lung, 94%; in the test on HOP-92 NSCLC it was 66.9%. Also, the growth is 78.4% with A549/ATCC NSCLC; 116% in the test with 786-0 renal; 97.8% in the test with COLO 205 colon; 96% in the test with DU-145 prostate; 108% in the test on K-562 leukemia; 120% with MALME-3M melanoma. In addition, the growth was 103% in the test with MDA-MB-231 breast; 129% in the test with RXF 393 renal; 91.5% with SF-268 CNS; 115% in the test with SF-295 CNS; 90.8% in the test on SF-539 CNS; 94.6% with UACC-257 melanoma. For the same compound, the growth with M14 melanoma is 85.7%.
`COc1cc(/C=C/C(=O)c2c(C)n([O-])c3ccccc3[n+]2=O)cc(OC)c1OC`: the growth is 54.9% in the test with NCI-H23 lung; 86.5% in the test on NCI-H226 lung; 49% in the test on NCI-H322M lung; 105% in the test with HOP-62 NSCLC; 20.6% in the test with NCI-H460 lung; -0.517% (active) with HOP-92 NSCLC. Also, the growth was 51.4% in the test with A549/ATCC NSCLC; 65.9% in the test on 786-0 renal; 55.9% in the test on COLO 205 colon; 32.6% with DU-145 prostate; 21.8% with K-562 leukemia; 66.2% with MALME-3M melanoma. Also, the growth is 78.9% in the test on MDA-MB-231 breast; 53.9% in the test on RXF 393 renal; 43.6% with SF-268 CNS; 46.8% in the test on SF-295 CNS; 75.5% in the test with SF-539 CNS; 54.4% in the test on UACC-257 melanoma. For the same compound, the growth in the test with M14 melanoma was 60.2%.
Regarding `CCOc1cc(/C=C/C(=O)CC(=O)/C=C/c2ccc(OC(=O)CNCCN(CC)CC)c(OCC)c2)ccc1OC(=O)CNCCN(CC)CC`, the growth was -35.6% (active) in the test on NCI-H23 lung; -41.3% (active) with NCI-H226 lung; -0.873% (active) with NCI-H322M lung; -32.1% (active) in the test with HOP-62 NSCLC; -27.3% (active) in the test on NCI-H460 lung; -3.28% (active) in the test with HOP-92 NSCLC. Besides, the growth with A549/ATCC NSCLC was 12.4%; in the test on 786-0 renal it was -91.6% (active); in the test with COLO 205 colon it was -51.3% (active); in the test with DU-145 prostate, -44.3% (active); in the test with K-562 leukemia, -10.8% (active); with MALME-3M melanoma it was -39.9% (active). Further, the growth in the test on MDA-MB-231 breast is 5.09% (active); in the test with RXF 393 renal it was -79.4% (active); with SF-268 CNS, 3.21% (active); in the test with SF-295 CNS, -18.4% (active); with SF-539 CNS it was -58.1% (active); with UACC-257 melanoma, 23.6%. Besides, the growth in the test on M14 melanoma was -14.5% (active).
Consider `CN(C)c1ncnc2c1ncn2C1CCCCO1` (configuration not stated), for which the growth with NCI-H23 lung is 101%; in the test on NCI-H226 lung, 98.5%; with NCI-H322M lung it was 98.9%; in the test with HOP-62 NSCLC, 110%; with NCI-H460 lung it was 113%; with HOP-92 NSCLC, 71%. The growth in the test with A549/ATCC NSCLC is 104%; with 786-0 renal it was 99.4%; in the test on COLO 205 colon it was 98.3%; in the test on DU-145 prostate, 115%; in the test on K-562 leukemia, 102%; with MALME-3M melanoma, 101%. Further, the growth is 106% with MDA-MB-231 breast; 114% in the test on RXF 393 renal; 106% in the test with SF-268 CNS; 116% with SF-295 CNS; 103% in the test with SF-539 CNS; 106% in the test with UACC-257 melanoma. Further, in the test with M14 melanoma, the growth was 105%.
On to `CC(C)N(Cc1ccccc1)c1c(S)ssc1=S`, for which the growth in the test with NCI-H23 lung is 22.8%; in the test with NCI-H226 lung, 14.2%; in the test on NCI-H322M lung, 7.56% (active); in the test on HOP-62 NSCLC, 9.6% (active); in the test on NCI-H460 lung, 4.45% (active); with HOP-92 NSCLC it was -36.2% (active). Also, the growth is 4.58% (active) in the test with A549/ATCC NSCLC; 10.6% in the test with 786-0 renal; -40.1% (active) in the test with COLO 205 colon; 10.7% with DU-145 prostate; 15.1% in the test on K-562 leukemia; -4.76% (active) with MALME-3M melanoma. In addition, the growth in the test on MDA-MB-231 breast is 2.92% (active); with RXF 393 renal, -17.4% (active); in the test on SF-268 CNS it was 28.8%; in the test on SF-295 CNS, -5.63% (active); with SF-539 CNS it was 2.54% (active); in the test on UACC-257 melanoma, 5.96% (active). Further, the growth in the test with M14 melanoma is 17.6%.
Turning to `O=C(CNC(=O)c1cccc2ccccc12)Nc1ccccc1Cc1ccccc1`, the growth was 52.1% [5 µM] in the test on NCI-H23 lung; 72.3% [5 µM] with NCI-H226 lung; 78.4% [5 µM] in the test with NCI-H322M lung; 36.4% [5 µM] with HOP-62 NSCLC; 17.9% [5 µM] in the test with NCI-H460 lung; 53.5% [5 µM] in the test with HOP-92 NSCLC. The growth in the test on A549/ATCC NSCLC is 27% [5 µM]; in the test on 786-0 renal it was 45.3% [5 µM]; with COLO 205 colon it was 29.4% [5 µM]; in the test with DU-145 prostate, 48.4% [5 µM]; in the test with K-562 leukemia, 12.3% [5 µM]; in the test with MALME-3M melanoma, 46.8% [5 µM]. Also, the growth is 64.1% [5 µM] in the test on MDA-MB-231 breast; 47.2% [5 µM] in the test on RXF 393 renal; 48.6% [5 µM] in the test on SF-268 CNS; 17.1% [5 µM] in the test with SF-295 CNS; 26.7% [5 µM] in the test on SF-539 CNS; 25.4% [5 µM] in the test on UACC-257 melanoma. Further, the growth in the test on M14 melanoma was 10.6% [5 µM].
For `COc1ccc(C(=O)/C=C/c2cccc(Nc3ccnc4cc(Cl)ccc34)c2)cc1`, the growth with NCI-H23 lung was 43.2%; with NCI-H226 lung, 54.3%; in the test on NCI-H322M lung, 49.6%; with HOP-62 NSCLC, 18.8%; with NCI-H460 lung, 31.6%; with HOP-92 NSCLC, 29.1%. Moreover, the growth in the test on A549/ATCC NSCLC was 29.4%; in the test on 786-0 renal, -35.4% (active); in the test with COLO 205 colon, 45.1%; with DU-145 prostate it was 37%; in the test with K-562 leukemia, 21%; in the test on MALME-3M melanoma, 44%. The growth with MDA-MB-231 breast was 13.7%; in the test with RXF 393 renal, 41.7%; with SF-268 CNS, 39%; with SF-295 CNS, 30.6%; in the test with SF-539 CNS it was 28.4%; in the test on UACC-257 melanoma it was 37.8%. Besides, in the test on M14 melanoma, the growth was 23.2%.
As for `C/C(=C\CCc1ccoc1)CC/C=C(\C)CCCC1COC(=O)C1` (configuration not stated), the growth in the test on NCI-H23 lung is 106%; with NCI-H226 lung, 104%; in the test on NCI-H322M lung, 88.9%; in the test on HOP-62 NSCLC, 96.9%; in the test with NCI-H460 lung, 98.8%; with HOP-92 NSCLC, 88%. For the same compound, the growth was 97% in the test with A549/ATCC NSCLC; 101% in the test with 786-0 renal; 109% in the test with COLO 205 colon; 105% in the test on DU-145 prostate; 98.4% in the test on K-562 leukemia; 89.5% with MALME-3M melanoma. Also, the growth was 92.6% with MDA-MB-231 breast; 99.1% in the test on RXF 393 renal; 107% with SF-268 CNS; 99% in the test with SF-295 CNS; 93.4% in the test on SF-539 CNS; 101% in the test with UACC-257 melanoma. In addition, in the test with M14 melanoma, the growth is 104%.
